According to PubChem BioAssay (NCATS):
Inconclusive results are not listed. Active and inactive are the calls of the source. Calls come from the whole dose curve; as a rule, active = well fitted curve in the direction sought with a large enough effect; inconclusive = small, poorly fitted or top-dose-only effect, or another doubt; inactive = no such curve, though single readings can be large; an effect the other way counts as inactive or inconclusive.

What was measured:
[1] = qHTS of pediatric cancer cell lines to identify multiple opportunities for drug repurposing: Primary screen for Rh41 cells (AID 1347108); conditions: Rh41 rhabdomyosarcoma viability, CellTiter-Glo luminescence, 48 h; series mostly up to 46 µM; note: nearly all actives have a fitted effect of over 70% in size; note: potency is the fitted concentration of half-maximal effect;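 for activity change, negative = cytotoxic: luminescence drop marks cytotoxic hits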
Outline: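 Readout: CellTiter-Glo luminescence, 48 h treatment. Controls DMSO (neutral) and bortezomib 2.3 µM final (positive). Potency and efficacy taken from primary-screen concentration-response curves.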

[2] = qHTS of pediatric cancer cell lines to identify multiple opportunities for drug repurposing: Primary screen for Rh30 cells (AID 1347107); conditions: Rh30 rhabdomyosarcoma viability, CellTiter-Glo luminescence, 48 h; series mostly up to 46 µM; note: % is set by controls: 0 for no effect and ±100 for the full control effect; nearly all actives have a fitted effect of over 75% in size
Outline: (§1)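 Cells (500-1,000/well) in growth media were settled 5 h at 37 degrees C, then given compounds for 48 h. Viability was read as CellTiter-Glo luminescence. Primary runs used MIPE at 11 points (0.78 nM-46 µM) and NPC at 8 points (0.59 nM-46 µM); follow-ups used 11 points.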

Furin (Homo sapiens) = Furin (Homo sapiens) (UniProt P09958); assay: Furin counterscreen qHTS for Zika virus inhibitors (AID 1347149); conditions: furin enzymatic counterscreen, fluorogenic substrate; series mostly up to 57.5 µM;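 note: purified recombinant full-length human furin enzyme at 5 nM; fluorescence gain from furin cutting a BOC-RVRR-AMC peptide substrate over 15 min; top concentration of the series differs between compounds; plate controls were no-inhibitor control for no effect and no-enzyme control for full effect; nearly all actives have a fitted effect of over 70% in size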
Outline: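 Counterscreen measures cleavage of 2 microM BOC-RVRR-AMC, below its ~15 microM Km, by 5 nM full-length human furin at pH 7.0 after a 15-min compound preincubation. Inhibition derives from the 15-min fluorescence increase at 37C.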

[3] = test system: Zika virus NS2B-NS3 protease (unlinked); assay: Optimization of GU AMC qHTS for Zika virus inhibitors: Unlinked NS2B-NS3 protease assay (AID 1347151); conditions: recombinant ZIKV NS2B-NS3 protease, fluorogenic AMC substrate; series mostly up to 52.5 µM; note: nearly all actives have a fitted effect of over 80% in size; note: potency is the fitted concentration of half-maximal effect
Outline: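 Fluorescence gain (340/450 nm) over 15 min at room temperature, ~20% conversion, gave percent inhibition fitted to a 4-parameter Hill equation; enzyme was unlinked NS2B-NS3 (25 nM final), pH 8.0 Tris buffer.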

[4] = target: N-terminal Xaa-Pro-Lys N-methyltransferase 1 (Homo sapiens) (UniProt Q9BV86); assay: qHTS Assay for Inhibitors of N-terminal methyltransferase 1 (NTMT1): LOPAC validation of the NTMT1 SAHH-coupled ThioGlo3 Assay (AID 1347143); conditions: recombinant NTMT1, SAHH-coupled ThioGlo3 fluorescence; series mostly up to 114 µM;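 note: SAH from peptide methylation measured as thiol fluorescence via SAHH coupling and ThioGlo3; nearly all actives have a fitted effect of over 70% in size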; note: potency is the fitted concentration of half-maximal effect
Outline: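 In this qHTS pilot against the LOPAC set, 125nM NTMT1 met compounds tested at multiple concentrations, and fluorescence was normalized to background.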

[5] = qHTS of pediatric cancer cell lines to identify multiple opportunities for drug repurposing: Confirmatory screen for A673 cells (AID 1347110); conditions: A673 Ewing sarcoma cell viability; series mostly up to 45.9 µM;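 note: cells exposed to compound for 48 h before the viability read; nearly all actives have a fitted effect of over 65% in size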; note: potency is the fitted concentration of half-maximal effect
Outline: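 Viability was read as ATP luminescence (CellTiter-Glo) after 48 h of compound exposure at 37 C in A673 cells seeded at 500-1,000/well. Titrations reached 46 uM final, with 11 points in the confirmatory screen. Concentration-response curves were fitted directly.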

[6] = qHTS of pediatric cancer cell lines to identify multiple opportunities for drug repurposing: Confirmatory screen for SK-N-MC cells (AID 1347111); conditions: SK-N-MC cell viability; series mostly up to 45.9 µM;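 note: potency is the fitted concentration of half-maximal effect; cells exposed to compound for 48 h before the readout; nearly all actives have a fitted effect of over 70% in size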
Outline: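 Metabolically active cells were quantified by ATP-dependent luminescence (CellTiter-Glo, 15 min at room temperature) following 48 h treatment. Cells had been plated at 500-1,000 per well and settled for 5 h beforehand.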

[7] = qHTS of pediatric cancer cell lines to identify multiple opportunities for drug repurposing: Confirmatory screen for LAN-5 cells (AID 1347113); conditions: LAN-5 neuroblastoma cell viability; series mostly up to 45.9 µM; note: nearly all actives have a fitted effect of over 65% in size; note: potency is the fitted concentration of half-maximal effect
Outline: as §1

[8] = qHTS of pediatric cancer cell lines to identify multiple opportunities for drug repurposing: Confirmatory screen for DAOY cells (AID 1347114); conditions: DAOY medulloblastoma cells viability, cytotoxicity qHTS; series mostly up to 45.9 µM; note: nearly all actives have a fitted effect of over 65% in size; note: potency is the fitted concentration of half-maximal effect; for activity change, negative = cytotoxic: % is set by controls: 0 for no effect and ±100 for the full control effect
Outline: (§2)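 Viability measured as metabolically active cells via CellTiter-Glo luminescence following 48 hours of compound exposure, 11-point dilutions in confirmatory testing. 500-1,000 cells/well plated 5 hours before dosing; controls were DMSO and 2.3 µM bortezomib.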

[9] = qHTS of pediatric cancer cell lines to identify multiple opportunities for drug repurposing: Confirmatory screen for SJ-GBM2 cells (AID 1347116); conditions: SJ-GBM2 glioblastoma cells, viability; series mostly up to 45.9 µM; note: nearly all actives have a fitted effect of over 60% in size; note: potency is the fitted concentration of half-maximal effect;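 for activity change, negative = cytotoxic: plate controls were DMSO for no effect and bortezomib for full effect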
Outline: as §2

[10] = qHTS of pediatric cancer cell lines to identify multiple opportunities for drug repurposing: Confirmatory screen for BT-37 cells (AID 1347117); conditions: BT-37 pediatric cancer cells, viability; series mostly up to 45.9 µM; note: potency is the fitted concentration of half-maximal effect; nearly all actives have a fitted effect of over 55% in size
Outline: as §1

[11] = qHTS of pediatric cancer cell lines to identify multiple opportunities for drug repurposing: Confirmatory screen for TC32 cells (AID 1347118); conditions: TC32 Ewing sarcoma cells viability qHTS; series mostly up to 45.9 µM;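 note: potency is the fitted concentration of half-maximal effect; cells exposed to compound for 48 h before the read; nearly all actives have a fitted effect of over 65% in size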
Outline: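 qHTS, TC32, 48 h drug treatment, CellTiter-Glo luminescence as a proxy for metabolically active cells; primary top concentration 46 µM (MIPE 11-pt, NPC 8-pt); confirmatory 11-pt.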

[12] = qHTS of pediatric cancer cell lines to identify multiple opportunities for drug repurposing: Confirmatory screen for OHS-50 cells (AID 1347128); conditions: OHS-50 osteosarcoma cells viability; series mostly up to 45.9 µM;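 note: compound exposure lasted 48 h at 37 degrees C; nearly all actives have a fitted effect of over 55% in size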; note: potency is the fitted concentration of half-maximal effect
Outline: as §1

[13] = qHTS of pediatric cancer cell lines to identify multiple opportunities for drug repurposing: Confirmatory screen for BT-12 cells (AID 1347112); conditions: BT-12 rhabdoid tumor cells, viability; series mostly up to 45.9 µM; note: nearly all actives have a fitted effect of over 55% in size; note: potency is the fitted concentration of half-maximal effect; for activity change, negative = cytotoxic: % is set by controls: 0 for no effect and ±100 for the full control effect
Outline: as §1

[14] = qHTS of pediatric cancer cell lines to identify multiple opportunities for drug repurposing: Confirmatory screen for NB-EBc1 cells (AID 1347115); conditions: NB-EBc1 neuroblastoma cells, viability (cytotoxicity); series mostly up to 45.9 µM;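 note: cells exposed to compound for 48 h before the viability read; nearly all actives have a fitted effect of over 45% in size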; note: potency is the fitted concentration of half-maximal effect; for activity change, negative = cytotoxic: % is set by controls: 0 for no effect and ±100 for the full control effect
Outline: as §1

[15] = qHTS of pediatric cancer cell lines to identify multiple opportunities for drug repurposing: Confirmatory screen for MG 63 (6-TG R) cells (AID 1347119); conditions: MG-63 (6-TG resistant) osteosarcoma viability; series mostly up to 45.9 µM; note: potency is the fitted concentration of half-maximal effect; nearly all actives have a fitted effect of over 55% in size
Outline: as §1

[16] = qHTS of pediatric cancer cell lines to identify multiple opportunities for drug repurposing: Confirmatory screen for Rh41 cells (AID 1347123); conditions: Rh41 rhabdomyosarcoma cells, viability/cytotoxicity qHTS; series mostly up to 45.9 µM; note: potency is the fitted concentration of half-maximal effect; nearly all actives have a fitted effect of over 60% in size
Outline: as §1

[17] = qHTS of pediatric cancer cell lines to identify multiple opportunities for drug repurposing: Confirmatory screen for RD cells (AID 1347124); conditions: RD rhabdomyosarcoma cell viability; series mostly up to 45.9 µM; note: potency is the fitted concentration of half-maximal effect; for activity change, negative = cytotoxic: % is set by controls: 0 for no effect and ±100 for the full control effect
Outline: as §1

[18] = qHTS of pediatric cancer cell lines to identify multiple opportunities for drug repurposing: Confirmatory screen for Rh30 cells (AID 1347126); conditions: Rh30 rhabdomyosarcoma cell viability; series mostly up to 45.9 µM; note: nearly all actives have a fitted effect of over 55% in size; note: potency is the fitted concentration of half-maximal effect
Outline: as §1

[19] = qHTS of pediatric cancer cell lines to identify multiple opportunities for drug repurposing: Confirmatory screen for Rh18 cells (AID 1347125); conditions: Rh18 rhabdomyosarcoma cells, viability; series mostly up to 45.9 µM; note: nearly all actives have a fitted effect of over 55% in size; note: potency is the fitted concentration of half-maximal effect
Outline: as §1

Sequence of N-terminal Xaa-Pro-Lys N-methyltransferase 1 (Homo sapiens) (Q9BV86 whole entry, looked up): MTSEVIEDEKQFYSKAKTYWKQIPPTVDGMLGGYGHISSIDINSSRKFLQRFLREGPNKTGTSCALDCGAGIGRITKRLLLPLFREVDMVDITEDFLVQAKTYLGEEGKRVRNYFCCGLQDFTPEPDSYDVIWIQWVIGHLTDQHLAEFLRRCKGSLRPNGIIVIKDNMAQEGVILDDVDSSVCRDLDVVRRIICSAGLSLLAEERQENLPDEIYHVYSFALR
Sequence of Furin (Homo sapiens) (P09958 whole entry, looked up): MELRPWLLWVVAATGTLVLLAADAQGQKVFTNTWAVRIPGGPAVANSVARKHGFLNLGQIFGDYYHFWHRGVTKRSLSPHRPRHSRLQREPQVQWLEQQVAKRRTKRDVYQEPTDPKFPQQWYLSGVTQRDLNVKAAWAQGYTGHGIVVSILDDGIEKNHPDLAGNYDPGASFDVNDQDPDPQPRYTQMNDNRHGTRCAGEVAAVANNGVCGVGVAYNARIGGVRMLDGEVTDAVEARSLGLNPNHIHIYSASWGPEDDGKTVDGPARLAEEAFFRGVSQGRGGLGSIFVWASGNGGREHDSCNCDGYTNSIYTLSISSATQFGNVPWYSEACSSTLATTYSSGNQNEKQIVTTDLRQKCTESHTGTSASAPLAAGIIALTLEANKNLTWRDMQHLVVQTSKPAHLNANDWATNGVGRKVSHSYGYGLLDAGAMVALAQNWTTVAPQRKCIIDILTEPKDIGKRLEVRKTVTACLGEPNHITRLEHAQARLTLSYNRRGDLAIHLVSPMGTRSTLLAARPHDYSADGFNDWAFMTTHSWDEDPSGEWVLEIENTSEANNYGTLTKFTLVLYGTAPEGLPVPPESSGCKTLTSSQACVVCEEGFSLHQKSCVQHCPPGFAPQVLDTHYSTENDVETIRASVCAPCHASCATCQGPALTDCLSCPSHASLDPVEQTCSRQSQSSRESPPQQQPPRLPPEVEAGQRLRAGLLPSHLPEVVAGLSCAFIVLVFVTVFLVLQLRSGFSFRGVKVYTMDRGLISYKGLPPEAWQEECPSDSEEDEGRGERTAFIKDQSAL

CC[C@@H](CO)NCCN[C@@H](CC)CO
inactive: Potency [1]

Nc1ccn([C@@H]2O[C@H](CO)[C@@H](O)C2(F)F)c(=O)n1
inactive: Potency [2] | Potency [1] | Potency (Furin (Homo sapiens)) | Potency [3]

CCN1CCC[C@H]1CNC(=O)c1c(OC)ccc(Br)c1OC
inactive: Potency [1]

CC(=O)OCC(=O)NCCCOc1cccc(CN2CCCCC2)c1
inactive: Potency [1]

Cc1c(C(C)C)c(=O)n(-c2ccccc2)n1C
inactive: Potency [1]

C[C@@H]1C(=O)NC2=Nc3cccc(Cl)c3CN21
inactive: Potency [4] | Potency [3]

CC(C)(C)CC(C)(C)c1ccc(OCCOCC[N+](C)(C)Cc2ccccc2)cc1
inactive: Potency (Furin (Homo sapiens)) | Potency [3]
active: Potency [1] 16.8 µM

CC(C)COC(=O)OCN1C(=O)CN(CCN2CC(=O)N(COC(=O)OCC(C)C)C(=O)C2)CC1=O
inactive: Potency [4] | Potency [3]

C[N+]1(CCCCC[N+]2(C)CCCC2)CCCC1
inactive: Potency [4] | Potency [3]

Nc1ccc(/C=C/c2ccc(N)cc2S(=O)(=O)O)c(S(=O)(=O)O)c1
inactive: activity change, negative = cytotoxic [1] 37.3% [at 0.597 µM]

COC(=O)[C@H]1[C@H]2C[C@H]3c4[nH]c5ccccc5c4CCN3C[C@H]2CC[C@@H]1O
inactive: Potency [3]

CCOC(=O)COc1ccc2c(C)c(CCN(CC)CC)c(=O)oc2c1Cl
inactive: Potency [1]

CCCC1O[C@@H]2C[C@H]3[C@@H]4CCC5=CC(=O)C=C[C@]5(C)[C@H]4[C@@H](O)C[C@]3(C)[C@]2(C(=O)CO)O1 (stereo partly drawn)
inactive: Potency [4] | Potency [3]

CC(=O)OCC(=O)[C@@]12N=C(C)O[C@@H]1C[C@H]1[C@@H]3CCC4=CC(=O)C=C[C@]4(C)[C@H]3[C@@H](O)C[C@@]12C
inactive: Potency [1] | Potency [8]
active: Potency [5] 0.293 µM | Potency [6] 0.261 µM | Potency [7] 1.47 µM | Potency [9] 1.04 µM | Potency [10] 0.657 µM | Potency [11] 0.369 µM | Potency [12] 1.31 µM

C[C@]12CCC(=O)C=C1[C@@H]1C[C@@H]1[C@H]1[C@@H]3[C@@H]4C[C@@H]4[C@@]4(CCC(=O)O4)[C@@]3(C)CC[C@@H]12
inactive: Potency [1]

CN1C2CCC1CC(OC(=O)c1c[nH]c3ccccc13)C2 (stereo not drawn)
inactive: Potency [4] | Potency [3]

CC(=O)O[C@H]1C[C@@H]2CC[C@@H]3[C@H](CC[C@@]4(C)[C@H]3C[C@H]([N+]3(C)CCCCC3)[C@@H]4OC(C)=O)[C@@]2(C)C[C@@H]1[N+]1(C)CCCCC1
inactive: Potency [4] | Potency [3]

COc1cc(C=C2CCC/C(=C\c3ccc(O)c(OC)c3)C2=O)ccc1O
active: Potency [5] 0.185 µM | Potency [6] 0.465 µM | Potency [13] 18.5 µM | Potency [7] 5.85 µM | Potency [8] 14.7 µM | Potency [14] 23.3 µM | Potency [9] 18.5 µM | Potency [10] 5.85 µM | Potency [11] 0.414 µM | Potency [15] 20.8 µM | Potency [16] 14.7 µM | Potency [17] 9.27 µM | Potency [18] 20.8 µM | Potency [12] 16.5 µM

CCCn1c(=O)[nH]c(=O)c2[nH]cnc21
inactive: Potency [4] | Potency [3]

N[C@H](CO)C(=O)O
inactive: Potency [4] | Potency [3]

CC(CCc1ccccc1)NCC(O)c1ccc(O)c(C(N)=O)c1 (stereo not drawn)
active: Potency [4] 56.2 µM | Potency [3] 26.7 µM

C[C@]12CC[C@@H]3c4ccc(O)cc4CC[C@H]3[C@@H]1CC[C@@H]2O
inactive: Potency [3]

CC(=O)OCC(=O)[C@@]1(OC(C)=O)[C@@H](C)C[C@H]2[C@@H]3C[C@H](F)C4=CC(=O)C=C[C@]4(C)[C@@]3(F)[C@@H](O)C[C@@]21C
inactive: Potency [1] | Potency [5] | Potency [13] | Potency [7] | Potency [14] | Potency [9] | Potency [17] | Potency [19] | Potency [18] | Potency [12]

CC[C@H](C)C(=O)O[C@H]1CCC=C2C=C[C@H](C)[C@H](CC[C@@H]3C[C@@H](O)CC(=O)O3)[C@H]21
inactive: Potency [4] | Potency [3]

CCCCCCC[N+](CC)(CC)CCCCc1ccc(Cl)cc1
inactive: Potency [8] | Potency [17]
active: Potency [1] 15 µM | Potency [5] 3.69 µM | Potency [6] 9.27 µM | Potency [13] 8.27 µM | Potency [7] 8.27 µM | Potency [10] 5.22 µM | Potency [15] 13.1 µM | Potency [19] 13.1 µM | Potency [18] 10.4 µM | Potency [12] 23.3 µM

Nc1cc(Cl)c(NC2=NCCN2)c(Cl)c1
inactive: Potency [4] | Potency [3]

C[n+]1c2cc(N)ccc2cc2ccc(N)cc21 (tested in a mixture with another compound)
active: Potency [1] 16.8 µM | Potency [5] 5.22 µM | Potency [6] 6.57 µM | Potency [13] 0.928 µM | Potency [7] 3.29 µM | Potency [8] 6.57 µM | Potency [9] 13.1 µM | Potency [10] 0.827 µM | Potency [11] 5.85 µM | Potency [15] 14.7 µM | Potency [16] 5.22 µM | Potency [17] 0.657 µM | Potency [19] 5.85 µM | Potency [18] 6.57 µM | Potency [12] 9.27 µM
